The values below come from PubChem BioAssay AID485364 (National Center for Advancing Translational Sciences (NCATS), 2010).

In all, about 360,000 compounds went through this assay and about 11,000 (3.1%) were called active. Another 4% or so got no clear call; they are omitted. The list comes from a sample in which actives are over-represented; it also holds similar structures and randomly drawn compounds. A number with no mark means an inactive call. Calls follow the shape of the dose curve; as a rule, active = well fitted inhibition curve with a large enough effect; inconclusive = small, poorly fitted or top-dose-only effect; inactive = no such curve, though single readings can be large or run the other way.
% is scaled to controls: 0 for no effect and ±100 for the full control effect; potency is read from the fitted curve at half-maximal effect.

This assay addresses Schistosoma mansoni thioredoxin glutathione reductase (TGR) (UniProt Q962Y6). The assay is described as follows: qHTS Assay for the Inhibitors of Schistosoma Mansoni Peroxiredoxins. Also: nearly all actives have a fitted effect of over 60% in size. The following applies: purified TGR, DTNB reduction, TNB absorbance 405 nm; series mostly up to 114 µM; activity change, negative = inhibition: at the top concentration. The method in brief:
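TGR 20 nM + NADPH 100 uM (dispensed conc.), cpd preinc 15 min RT; start with NADPH (500 uM addition) then DTNB (15 mM addition). Kinetic TNB absorbance, 405 nm filter. Four-parameter Hill fit across titration.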
For the compound `O=C(Nc1cccc([N+](=O)[O-])c1)N1CCc2ccccc2C1`, the “activity change, negative = inhibition” value is -15.1%.

Turning to `NS(=O)(=O)c1ccc(NC(=S)NC(=O)c2cccc(Br)c2)cc1`, the Potency was 15.8 µM (active).

As for `CN(C(=O)COC(=O)c1cc(-c2ccco2)nc2ccccc12)C1CCS(=O)(=O)C1` (stereo not drawn), the Potency was 3.55 µM (active).

Regarding `Cc1ccc(CN2COc3cc(C)c4c(oc(=O)c5ccccc54)c3C2)cc1`, the “activity change, negative = inhibition” value was -6.11%.

In the case of `CN(CCOc1ccccc1)C(=O)c1cc(COc2c(F)cccc2F)on1`, the “activity change, negative = inhibition” value was -0.798%.

Regarding `COc1ccc(-c2nc(CS(=O)CC(=O)N3CCc4ccccc4C3)c(C)o2)cc1` (stereo not drawn), the Potency is 2 µM (active).

Take `CCN(CC)P(=O)(/C(Cl)=C\Nc1c(C)n(C)n(-c2ccccc2)c1=O)N(CC)CC`: the Potency was 89.1 µM (active).

In the case of `O=C(COc1ccccc1)OCc1cc(=O)n2nc(-c3cccs3)sc2n1`, the “activity change, negative = inhibition” value is 0.151%.

Take `COC(=O)CN1C(=S)N(c2ccccc2)C(=O)C1CC(=O)Nc1ccc(Cl)cc1` (stereo not drawn): the “activity change, negative = inhibition” value was -0.808%.

Take `Cn1c(-c2ccc(F)cc2)cnc1SCC(=O)NCc1ccco1`: the Potency was 31.6 µM (active).

In the case of `Cc1ccc(NS(=O)(=O)c2ccc3c(c2)n(C)c(=O)c(=O)n3C)c(C)c1`, the “activity change, negative = inhibition” value was 4.57%.

Regarding `CCN(CC(=O)NCc1ccco1)S(=O)(=O)c1ccc(F)cc1`, the “activity change, negative = inhibition” value was -8.46%.

On to `O=S(=O)(c1ccccc1)c1nc(-c2ccccc2)oc1NCCCN1CCOCC1`, for which the “activity change, negative = inhibition” value is -7%.

With `COC(=O)c1cccc(Cn2nnc3sc4c(c3c2=O)CCC(C(C)(C)C)C4)c1` (stereo not drawn), the “activity change, negative = inhibition” value was 7.56%.

Turning to `CCc1ccc2oc(-c3ccc(NC(=O)c4cc5ccccc5o4)cc3)nc2c1`, the “activity change, negative = inhibition” value is 5.27%.

With `Cc1cccc(NC(=O)Cn2nc(-c3ccc(Cl)cc3)c3ccccc3c2=O)c1`, the “activity change, negative = inhibition” value was 9.04%.

With `CCN(CC)C(=O)CSc1nc2ccsc2c(=O)n1Cc1ccccc1Cl`, the “activity change, negative = inhibition” value was 2.09%.

In the case of `O=C(Cn1cnc2c(oc3ccccc32)c1=O)Nc1ccc(OC(F)(F)F)cc1`, the “activity change, negative = inhibition” value was 6.89%.

As to `COc1cc(NC(=O)CSc2nc3nc(C)c(Cc4ccc(C)cc4)c(C)n3n2)cc(OC)c1OC`, the “activity change, negative = inhibition” value was 3.82%.

`CC(=O)N1CCCc2cc(S(=O)(=O)N3CCC(C(=O)NCc4ccc(F)cc4)CC3)ccc21`: the “activity change, negative = inhibition” value was 1.32%.

As for `CCN(CCCNC(=O)Cn1ncc2c3ccccc3n(C)c2c1=O)Cc1ccccc1`, the “activity change, negative = inhibition” value was -0.585%.

For `CCOc1ccc(CCNC(=O)CN(c2ccc(C)cc2)S(=O)(=O)N(C)C)cc1OCC`, the “activity change, negative = inhibition” value is 5.27%.

As to `Cc1ccc(-c2nc3ccccn3c2Nc2c(C)cccc2C)o1`, the “activity change, negative = inhibition” value was -13.2%.

Consider `CN(C(=O)CSc1nnc(NC(=O)Nc2ccccc2)s1)c1ccccc1`, for which the “activity change, negative = inhibition” value is -0.9%.

Regarding `Cc1ccc(S(=O)(=O)c2nc(-c3cccs3)oc2N2CCCCC2)cc1`, the “activity change, negative = inhibition” value was -26.4%.

On to `Cn1c(=O)c([N+](=O)[O-])c(Oc2ccccc2)c2ccccc21`, for which the Potency was 2.82 µM (active).

With `CCCN(CCC)C(=O)C(Cc1ccccc1)NS(=O)(=O)c1ccc2c(c1)c(=O)n(C)c(=O)n2C` (stereo not drawn), the “activity change, negative = inhibition” value was -10.4%.

For the compound `CCCS(=O)(=O)N1CCC(n2c(C(F)(F)F)nc3cccnc32)CC1`, the “activity change, negative = inhibition” value is -6.19%.

Consider `O=C(NC1CCCC1)c1cc(-c2ccccc2)on1`, for which the “activity change, negative = inhibition” value is 3.07%.

Turning to `O=C(NCc1ccco1)C(=O)c1cn(CC(=O)N2CCCCCC2)c2ccccc12`, the Potency was 31.6 µM (active).

As to `Cc1cc(C)cc(NS(=O)(=O)c2ccc(-c3cc(C)no3)s2)c1`, the “activity change, negative = inhibition” value was -1.74%.

As for `CC/C(O)=N\S(=O)(=O)c1ccc(N=NN(C)C)cc1`, the “activity change, negative = inhibition” value is 9.42%.

On to `COc1ccc2c(Sc3ccc(C)cc3)c(C(=O)NC(C)c3ccccc3)[nH]c2c1` (stereo not drawn), for which the “activity change, negative = inhibition” value is 5.33%.

As for `Cc1ccc(NC(=O)CCC(=O)c2ccc(Br)cc2)cc1`, the “activity change, negative = inhibition” value was -8.2%.

Take `C=Cc1ccc(Cn2c(C(=O)OC)cc3sc(C)cc32)cc1`: the “activity change, negative = inhibition” value is 5.62%.

On to `O=C(CC1C(=O)NCCN1CC(c1ccccc1)c1ccccc1)NCC1CCOCC1` (stereo not drawn), for which the “activity change, negative = inhibition” value is -0.261%.

Take `O=C(/C=C/c1ccc(F)cc1)NC(=S)NNC(=O)c1cccnc1`: the “activity change, negative = inhibition” value was -1.91%.

In the case of `Cc1c(Cl)cccc1NC(=O)CCS(=O)(=O)c1ccc2c(c1)oc(=O)n2C`, the “activity change, negative = inhibition” value was -35.2%.

With `Cc1cc(C)c([N+](=O)[O-])cc1-c1ccc(/C=N/NC(=O)c2nonc2N)o1`, the “activity change, negative = inhibition” value was -22.4%.

In the case of `Cc1ccc2c(c1)-c1c(cnn1CC(=O)Nc1ccccc1C#N)CO2`, the “activity change, negative = inhibition” value is 2.81%.

As for `COc1ccc(-n2c(=O)c3c(c4cc(OC)ccc4n3C)n(Cc3cccc(C)c3)c2=O)cc1`, the “activity change, negative = inhibition” value was -3.96%.

As for `Cc1nn(C(C)C(=O)NCCc2ccccc2)c(=O)c2c1sc1ccccc12` (stereo not drawn), the “activity change, negative = inhibition” value was -6.91%.

In the case of `CCOC(=O)c1cc(C)nc(S(C)(=O)=O)c1C#N`, the Potency was 35.5 µM (active).

As to `CC(=O)N1CCCc2cc(S(=O)(=O)N3CCC(C(=O)NCc4ccc(C)cc4)CC3)ccc21`, the “activity change, negative = inhibition” value was -3.6%.

On to `CCOc1ccc(CNC(=O)Cn2cc3c(n2)-c2c(oc(C(=O)N4CCCC4)c2C)CC3)cc1`, for which the “activity change, negative = inhibition” value is -0.78%.

For the compound `COc1cc(C(=O)Nc2ccc(OCc3cc(=O)n4ccc(C)cc4n3)cc2)cc(OC)c1OC`, the “activity change, negative = inhibition” value is 0.391%.

Regarding `CCOc1ccc(N(CC)S(=O)(=O)N2CCCC(C(=O)Nc3ccc(C(C)=O)cc3)C2)cc1` (stereo not drawn), the “activity change, negative = inhibition” value was 8.08%.

As for `COc1ccc(CC(=O)NCCc2sc3nc(-c4ccc(OC)cc4)nn3c2C)cc1`, the “activity change, negative = inhibition” value was -2.43%.
